# Results published in the supplement of paper PMC3334620.
# In all, about 33,000 sequences were measured (“E-score (-0.5 to 0.5)”: median about -0.016, highest 2% from about 0.3 on). The sample as a whole holds a higher share of the highest values than the screen did.
# Molecular target: T1, Yer184c (UniProt P39961)
# T1 sequence: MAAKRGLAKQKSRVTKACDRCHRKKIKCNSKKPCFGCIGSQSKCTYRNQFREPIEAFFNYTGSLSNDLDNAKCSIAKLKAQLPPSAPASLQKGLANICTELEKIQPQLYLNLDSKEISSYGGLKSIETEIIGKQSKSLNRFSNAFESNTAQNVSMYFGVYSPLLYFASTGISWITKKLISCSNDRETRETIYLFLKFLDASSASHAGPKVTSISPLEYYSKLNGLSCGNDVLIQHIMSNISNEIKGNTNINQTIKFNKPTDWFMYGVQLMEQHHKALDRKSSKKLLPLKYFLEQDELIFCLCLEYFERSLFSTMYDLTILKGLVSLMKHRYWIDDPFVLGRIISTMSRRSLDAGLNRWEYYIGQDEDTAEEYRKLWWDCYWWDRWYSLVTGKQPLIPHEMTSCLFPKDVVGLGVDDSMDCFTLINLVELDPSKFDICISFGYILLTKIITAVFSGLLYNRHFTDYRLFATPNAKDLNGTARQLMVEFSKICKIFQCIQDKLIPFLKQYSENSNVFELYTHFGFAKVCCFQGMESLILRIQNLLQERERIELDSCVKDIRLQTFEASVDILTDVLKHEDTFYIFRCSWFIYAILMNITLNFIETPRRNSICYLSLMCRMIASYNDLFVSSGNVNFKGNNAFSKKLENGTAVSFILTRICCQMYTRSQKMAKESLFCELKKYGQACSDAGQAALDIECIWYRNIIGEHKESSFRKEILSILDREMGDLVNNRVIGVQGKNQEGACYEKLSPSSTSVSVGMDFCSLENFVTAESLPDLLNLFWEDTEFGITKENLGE
# Experiment: PBM E-score (8-mer binding enrichment) (E-score (-0.5 to 0.5)); higher = stronger / more preferred TF binding
# Settings: protein concentration: 100 nM; construct: GST-full length
# In short: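 E-scores (a modified Wilcoxon-Mann-Whitney statistic) were assigned by the Universal PBM Analysis Suite to every ungapped eight-base word pooled with its reverse complement. The input came from universal all-10-mer Agilent arrays made double-stranded by primer extension and probed with GST-tagged yeast transcription factors at about 100-200 nM. Fluorescent anti-GST detected bound protein, and masliner normalised the scans.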
row,Sequence,PBM E-score
1,CGGAAAAC,0.349
2,AATAACGA,0.068
3,GGCCGGGA,0.292
4,GCCGGACA,0.36
5,ATATTTCC,0.177
6,GCACTACA,-0.142
7,CGGGCCGC,0.137
8,CGGATCCG,0.445
9,CGCCATGA,-0.155
10,GCCGAGAC,0.327
11,TAATCGGA,0.248
12,CGGAGATA,0.406
13,AATTGTCG,0.035
14,ATAATTAG,0.203
15,ACGAATTC,0.113
16,CCGAAAGG,0.166
17,GCCGATAC,0.13
18,GGCGGATA,0.0758
19,GGCCGACC,0.028
20,GTTGCCCA,-0.0158
21,AATTAAAA,0.202
22,CCTGTCAG,-0.101
23,GAGTTGAC,-0.0176
24,CCGCGCGA,0.183
25,AACGGATC,0.306

row,Sequence,PBM E-score
1,TCGGGTAA,0.0925
2,ACCCAATA,-0.0358
3,GTTCCAAA,0.158
4,CCACCACA,-0.093
5,CTCTAACA,0.0218
6,ACCGGAGC,0.247
7,AATGCCTG,-0.123
8,AGTTCCCG,0.223
9,CAAAATGA,0.0065
10,CAAGCTGG,-0.129
11,AACGCCGG,0.317
12,TGCGGAAA,0.184
13,AGGTAAAG,0.106
14,CAGCCGCC,0.0636
15,CAGCGTAC,-0.147
16,CCAATCGC,-0.072
17,GAGGTCGA,-0.158
18,CACAATCA,0.00768
19,AAACTCCG,0.319
20,AATACCGT,0.188
21,CTAGGCAC,-0.14
22,GGCCAACA,-0.0401
23,CTTATAAA,0.174
24,ATACTGCG,-0.0752
25,CAGGTATA,-0.163

row,Sequence,PBM E-score
1,CGTTCCGA,0.236
2,ACGGACCA,0.327
3,CGCAAGTA,0.0344
4,ACGGCCGC,0.244
5,GGAGTGCC,0.0423
6,CAGCGTTA,-0.141
7,AGTTCCGC,0.305
8,GTACCGAA,0.227
9,AATCGGCT,0.349
10,GCGCCGTA,0.247
11,ATCTTCGA,-0.0159
12,TGGCGAAA,0.0101
13,CGTAGAGA,-0.0444
14,CATGGAGC,-0.175
15,TCCCGAGA,0.305
16,AGCTGCCC,0.034
17,GCTGTGCC,-0.0243
18,CCCGGCAC,0.0863
19,AATGCCGG,0.35
20,AAACTCCT,-0.18
21,AGAGACAC,-0.119
22,ACCCGAGC,0.229
23,CGGCGCCG,0.443
24,GCCGGTAC,0.229
25,CTTCGGCC,0.272

row,Sequence,PBM E-score
1,CGCCGAAA,0.293
2,CCACAGAG,-0.188
3,CCGGGACC,0.342
4,TACTGTCA,-0.0937
5,ACGGTAAG,-0.00751
6,GGAGTTGA,0.0129
7,TCAGATCA,-0.00186
8,AGGAACCG,0.179
9,CACCCGTG,-0.169
10,GCCCAGTA,-0.14
11,TGTTTAAA,0.0737
12,ATCGCCGA,0.365
13,AAGCCGTC,0.187
14,AGGCCGAG,0.143
15,CGCATGAA,0.0183
16,GCGCCGAC,0.206
17,CATCTCGG,0.272
18,ATACGGCC,0.153
19,CAGCCTGA,-0.0443
20,GATGCCGC,0.106
21,CCGGTTGC,0.355
22,CCGCGGAG,0.333
23,AGAGGTGA,-0.148
24,CGGACAAG,0.234
25,AACCAACG,-0.0237

row,Sequence,PBM E-score
1,GAATCCCA,-0.0522
2,ATGCCGAC,0.243
3,ACCGTAAA,0.0422
4,GACAAAAC,0.0933
5,GACTTTCA,-0.0149
6,AAAAACAG,0.115
7,CAGATCGA,-0.0498
8,AGCCCGGA,0.314
9,AATCGTAT,0.039
10,ATGCCGCA,0.124
11,GCCGTAAA,0.339
12,AAGTATCC,0.0522
13,AAGGCGTG,-0.149
14,GGCCGACA,0.0888
15,CCGGAAGA,0.344
16,CGGACCGA,0.402
17,CCCGCGGC,0.35
18,CGGAAATC,0.315
19,AATAACCA,0.0129
20,AAATATAA,0.327
21,GAAACGGA,0.294
22,GCGGATAA,0.224
23,TGTCCGAA,0.334
24,CCCGGCAG,0.131
25,GGGTCCGA,0.113

row,Sequence,PBM E-score
1,GGGAAACA,0.22
2,ATTCCGTC,0.149
3,GCGCGGGA,0.0199
4,GTTCGGAA,0.402
5,CATTCGGA,0.338
6,GGGCAACC,-0.121
7,CCTAAAGG,-0.122
8,ACTCCGAA,0.241
9,CCCGGAAA,0.396
10,CCTCCCCG,-0.0343
11,GGATATGA,0.0918
12,GCCCGTGA,-0.132
13,CACTTCTA,-0.133
14,GCCGAGTA,0.262
15,GACCATCC,-0.237
16,CGGGGAGC,-0.0385
17,CGATCCGC,0.113
18,ATGACCTG,-0.0827
19,CCGGAGTA,0.381
20,CCCCAGGG,-0.297
21,ATTTGCCA,-0.0738
22,AGTCTTCA,-0.0522
23,GGAAATTA,0.201
24,AGAGCCGA,0.26
25,ATTGCGGC,0.0068

row,Sequence,PBM E-score
1,ACTCTCGG,0.344
2,TAAACGGA,0.311
3,CGGGTTCC,0.246
4,CTCTAGTC,-0.244
5,AGTCTAGG,-0.144
6,ACCATTCA,0.00717
7,ATCCGCGC,0.141
8,ACGGAATA,0.321
9,ATTCGCCA,0.0246
10,ACACGGAA,0.295
11,GGGATAAA,0.195
12,AGTGCTTG,-0.109
13,ATACCCAT,-0.0126
14,CTACCCAC,-0.304
15,TAACCATA,-0.0927
16,CAAGCAGC,-0.149
17,GAATCGGA,0.318
18,CTCTAAGC,0.0215
19,ATCCTCGG,0.218
20,GTCAATAA,0.158
21,ATATCGGA,0.277
22,ACATTAAA,0.0822
